Bioassay records deposited in PubChem BioAssay by National Center for Advancing Translational Sciences (NCATS).
Cruzain inh Det: blocks cruzain activity in presence of Triton detergent. purified cruzain, Z-FR-AMC fluorescence, 0.01% Triton. Potency, µM, for the others: max response, negative = inhibition, most hits filed as inhibitors. P25779. AID 1478. 0.43% of 200,000 active;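 further: plate controls were neutral wells for no effect and buffer without enzyme for full effect; nearly all actives have a fitted effect of over 40% in size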
Target sequence (P25779 123-467 limits assumed): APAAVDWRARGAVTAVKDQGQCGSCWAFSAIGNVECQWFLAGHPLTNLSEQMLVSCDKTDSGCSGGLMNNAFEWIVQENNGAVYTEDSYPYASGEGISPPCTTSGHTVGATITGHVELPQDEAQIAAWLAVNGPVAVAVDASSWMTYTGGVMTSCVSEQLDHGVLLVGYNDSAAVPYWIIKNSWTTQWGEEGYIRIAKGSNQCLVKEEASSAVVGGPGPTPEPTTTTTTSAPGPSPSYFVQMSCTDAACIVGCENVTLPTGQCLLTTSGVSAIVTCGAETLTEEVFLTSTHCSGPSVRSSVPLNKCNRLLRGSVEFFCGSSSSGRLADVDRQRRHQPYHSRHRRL
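Detergent-containing arm of a paired screen for aggregation-based inhibition: 0.01% Triton X-100 present. Cruzain at 1.5 nM cleaved 2 uM Z-FR-AMC at pH 5.5 with 5 mM DTT; AMC fluorescence gain over 60 s measured activity.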
Cruzain noTriton: cruzain (T. cruzi) inhibition without detergent | purified cruzain, Z-FR-AMC fluorescence, no detergent | Potency, µM, inactives show max response, negative = inhibition, most hits filed as inhibitors | 2.3% of 200,000 active;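 further: plate controls were enzyme without inhibitor for no effect and buffer without enzyme for full effect; nearly all actives have a fitted effect of over 40% in size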
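Purified cruzain at 1.5 nM, pre-incubated 15 min with compound at room temperature in 100 mM sodium acetate pH 5.5, 5 mM DTT, 0.00005% Triton X-100. Reaction started with 2 uM Z-FR-AMC; AMC fluorescence increase over 60 s gives rate.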
The depositor's hits bear a star; u = inconclusive. Shown are actives, neighbours in structure and some others; about 2.4% of the full set was active somewhere. The call rests on the fitted dose curve; in most records, active means well fitted curve in the direction sought with a large enough effect; inconclusive means small, poorly fitted or top-dose-only effect, or another doubt; inactive means no such curve, though single readings can be large; an effect the other way counts as inactive or inconclusive. Potency means the concentration at half of the fitted maximal effect.

SMILES	Cruzain inh Det	Cruzain noTriton
CC(C)C[C@H](NC(=O)OC(C)(C)C)c1nnc(SCc2ccccc2)o1	-2%	12%
Cc1cc(C)n(C(C[N+](=O)[O-])c2ccc(Cl)cc2)n1 (stereo not given)	-5%	20µM*
COc1ccccc1N1CCN(C(=O)CSc2nc3ccccc3nc2Cc2ccccc2)CC1	-2%	22%
Cc1ccc(-c2nc3c(C)cccn3c2Nc2ccccc2C)s1	-9%	-10%
COc1cccc(-c2nn(-c3ccccc3)cc2C(=O)O)c1	4%	-1%
COc1ccccc1CN(Cc1cc2cc(C)ccc2[nH]c1=O)Cc1nnnn1Cc1ccco1	-20%	-8%
Cc1ccc(NC(=O)CN(C)S(=O)(=O)c2ccc3nc(C)sc3c2)c(C)c1	1%	7%
Cc1ccccc1NC(=O)CSc1nc(N)c(C#N)cc1C#N	5%	-11%
O=C(NC(=S)Nc1ccc(N2CCOCC2)c(Cl)c1)c1cncc(Br)c1	-4%	-9%
CNS(=O)(=O)c1cccc(C(=O)OCC(=O)/C=C2/N(C)c3ccccc3C2(C)C)c1	-14%	3%
C[C@H](c1ccccc1)N1CCN([C@@H](C)c2ccccc2)CC1	5%	6%
Cc1cc2n(n1)CCCN2C(=O)Nc1ccc(C)c(Cl)c1	-4%	1%
COc1ccc(CNC(=O)CCS(=O)(=O)c2cc(Br)cc3c2N(C(C)=O)C(C)C3)cc1 (stereo not given)	0%	-13%
O=C(NCc1ccc(Cl)cc1)c1cnc2sc(N3CCCC3)nn2c1=O	-1%	9%
Cc1c(C(=O)OCc2ccccc2)[nH]c2c1C(=O)CC(c1ccc(C(C)(C)C)cc1)C2 (stereo not given)	-2%	-9%
Cc1ccc(CNC(=O)C(=O)Nc2c3c(nn2-c2ccccc2)CSC3)cc1	0%	u
CCn1c(NC(=O)Nc2cccc(C)c2C)cc2sccc21	-1%	25µM*
Cc1[nH]nc(-c2ccc(OCc3cnn(-c4ccccc4)c3)cc2O)c1Oc1ccccc1F	2%	20µM*
Cc1ccc(-c2nc3ccccc3[nH]2)cc1NC(=O)c1ccc2c(c1)OCO2	-2%	u
Cc1cc(C(F)(F)F)nn1CC(=O)Nc1cccnc1	1%	-6%
COc1ccc(Br)cc1/C=N/NC(=O)CNC(=O)/C=C/c1ccccc1	-4%	u
C=C[C@@H]1CN2CC[C@H]1CC2[C@H](O)c1ccnc2ccccc12 (stereo not given in full)	4%	-3%
N#Cc1c(N)sc(=S)c2c1CCN(Cc1ccccc1)C2	28µM*	13µM*
CCn1cc2nc(SCc3ccccc3F)n(Cc3ccc(C)cc3)c(=O)c2n1	3%	-22%
CCc1cccc(C)c1Nc1c(-c2ccc(SC)cc2)nc2sccn12	-6%	u
SMILES	Cruzain inh Det	Cruzain noTriton
Cc1ccc(S(=O)(=O)CC(=O)Nc2nc3c(C)cccc3s2)cc1	-5%	25µM*
COc1ccc(C2CC(c3ccccc3)=NN2C(=O)COC(=O)c2cc(S(=O)(=O)N3CCOCC3)ccc2Cl)cc1 (stereo not given)	1%	13µM*
Cn1nc(-c2ccccc2)c(CSc2ccccc2Cl)c1Cl	3%	0%
O=C(CSc1nc2ccccc2nc1Cc1ccc(Cl)cc1)N1CCCCC1	-4%	9%
C=CCNC(=O)c1cc2c(=O)n3cc(C)ccc3nc2nc1NCC1CCCO1 (stereo not given)	22µM*	u
CN1C(=O)C2(c3ccccc31)N(c1ccccc1)C(=O)CS2(=O)=O (stereo not given)	0%	u
COc1ccc(CN2C(=O)N(c3ccc(F)cc3)C(=O)C2CC(=O)Nc2ccccc2)cc1 (stereo not given)	-4%	-7%
Cc1cc(Nc2cc(Cl)ccc2C)n2nc(Cc3ccccc3)nc2n1	1%	9%
Cc1ccc2occ(CC(=O)N3CCN(c4cccc(Cl)c4)CC3)c2c1	-9%	4%
c1cc2cn[nH]c2cc1NC1CCCCCC1	-4%	-8%
COc1ccc(NC(=O)c2cc3ccccn3n2)cc1	-1%	-10%
Cc1cc(C)n(-c2nc3cc(Cl)ccc3nc2N2CCN(c3cccc(C)c3C)CC2)n1	-2%	2%
CCC(=O)Nc1ccc(/C(C)=N\NC(=O)c2ccc(C)s2)cc1	-6%	-6%
CC1CC(C)CN(c2ccc(C(=O)OCC(=O)NC3CCCc4ccccc43)cc2[N+](=O)[O-])C1 (stereo not given)	1%	u
Cc1c(C(=O)NC(=S)Nc2ccc(NC(=O)c3cccs3)cc2)oc2ccccc12	-2%	13µM*
CCc1ccc(NCc2cc3cc4c(cc3n(CC(=O)Nc3ccc(Cl)cc3)c2=O)OCO4)cc1	-1%	16µM*
CCOC(=O)c1c(NC(=O)CSc2nc3ccccc3c(=O)n2-c2ccc(F)cc2)sc(C(C)=O)c1C	-5%	7.9µM*
CCCCNc1c2c(nc3c(-c4ccccc4)c(C)nn13)CCC2	-12%	7.9µM*
COc1ccc(-c2cc3nc(-c4ccccc4)cc(N4CCC5(CC4)OCCO5)n3n2)cc1	22µM*	u
Cc1ccc(-c2csc(NC(=O)c3ccc(S(=O)(=O)N4CCc5ccccc54)cc3)n2)cc1	1%	5µM*
Cc1ccc(-c2cc(N)n3nc(-c4ccc(C)cc4)cc3n2)cc1	-1%	u
Nc1ccc2nc(-c3cc(Cl)c(N)c(Cl)c3)[nH]c2c1	u	16µM*
CC1=C(C(=O)Nc2ccc(C)cc2C)C(c2cccs2)n2nc(SCc3ccc(Cl)cc3)nc2N1 (stereo not given)	0%	3%
COc1ccccc1Nc1sc(C(=O)c2ccc3c(c2)OCO3)c(N)c1S(=O)(=O)c1ccccc1	-3%	7.9µM*
Cc1ccc(NC(=O)Cc2ccc(-n3c(C)nc4cccnc43)cc2)c(Cl)c1	8.9µM*	-2%
SMILES	Cruzain inh Det	Cruzain noTriton
CCOc1ccc(N2C(=O)CS(=O)(=O)C23C(=O)N(Cc2cccc(Cl)c2)c2ccccc23)cc1 (stereo not given)	-3%	10µM*
Cc1sc(NC(=O)Cc2ccc3c(c2)OCO3)nc1-c1ccc2c(c1)CCN2C(=O)c1cccc(F)c1	-1%	7.9µM*
COC(=O)c1c(NC(=O)CSc2nc3ccccc3c(=O)n2Cc2ccco2)sc(C)c1C	-2%	25µM*
CC12C=C(/C=C/CCc3ccco3)C(C)(C1)[C@H](CCc1ccco1)CC2=O (stereo not given in full)	-2%	-11%
O=C(Nc1ccc(Br)cc1)Nc1nc2c(s1)CCCCCC2	0%	-3%
Cc1nc(N)sc1-c1csc(NCc2ccccc2)n1	-15%	32µM*
CCOC(=O)c1cccc(NC(=O)Cn2c(=O)nc(-c3ccccc3F)c3cc(Cl)ccc32)c1	0%	0%
Cc1ccc2nc3c(c(Nc4ccc(C)c(C)c4)c2c1)CCC3	-5%	u
O=c1c2cc3c(nc2ncn1Cc1ccccc1F)CCCC3	-2%	3%
COc1cc(OC)cc(C(=O)NCC(=O)OCC(=O)c2cc(OC)ccc2OC)c1	-17%	0%
CCCOc1ccc(-c2cccc(NS(=O)(=O)c3cc(OC)ccc3OC)c2)nn1	-6%	-15%
CC(=O)c1cccc(NC(=O)C(OC(=O)c2cccs2)c2ccccc2)c1 (stereo not given)	-6%	32µM*
O=C(NC1CCCC1)c1cc2c(ccc3ccccc32)o1	-15%	-4%
Cc1cc(NC(=O)COC(=O)c2cc3c(s2)CCC(C)C3)no1 (stereo not given)	2%	32µM*
